PubChem BioAssay (NCI)
Several values for one entry are separate records, joined by “and”; a condition that tells them apart may be missing. Equal entries are not always repeated. Compounds without any hit were thinned out: in the full panel of roughly 79,000, 15% have a hit. The source holds several records for some structures; these can differ, active in one and inactive in another. Activity calls are given as the source filed them. Cut-off read from the data, not from the text of the source: active = growth inhibition above about 70%; inactive = the rest.

Columns and labels:
[1] = NCI Yeast Anticancer Drug Screen. Data for the mec2-1 strain (AID 157); settings: S. cerevisiae mec2-1 strain, stronger effect = higher value
How it was run: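 Mutant yeast (mec2-1) grown with compound; growth inhibition relative to vehicle control reported.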

[2] = NCI Yeast Anticancer Drug Screen. Data for the rad14 strain (AID 159);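 note: 0% = growth of vehicle-treated control cultures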; settings: S. cerevisiae rad14 strain growth inhibition, stronger effect = higher value
How it was run: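 Inhibition of growth is reported for a repair-deficient yeast mutant following compound treatment, calculated relative to cultures that received vehicle.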

[3] = NCI Yeast Anticancer Drug Screen. Data for the sgs1 mgt1 strain (AID 161);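 note: 0% = growth of cultures given vehicle only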; settings: S. cerevisiae sgs1 mgt1 strain, stronger effect = higher value
How it was run: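 Percent growth inhibition was derived by comparing compound-exposed mutant yeast with vehicle-exposed cultures. The strain carries alterations in DNA damage repair.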

[4] = NCI Yeast Anticancer Drug Screen. Data for the CLN2oe strain (AID 163);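 note: 0% = growth of vehicle-only control cultures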; settings: S. cerevisiae CLN2oe strain, stronger effect = higher value
How it was run: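 Compounds are applied to yeast harbouring a defined cell-cycle control change; reduced growth compared with vehicle-treated controls gives the value.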

[5] = NCI Yeast Anticancer Drug Screen. Data for the cln2 rad14 strain (AID 165);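 note: 0% = growth equal to vehicle treated cultures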; settings: S. cerevisiae cln2 rad14 strain, stronger effect = higher value
How it was run: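 Readout is yeast growth inhibition versus vehicle-treated controls, using a strain with cln2 and rad14 alterations exposed to compound.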

[6] = NCI Yeast Anticancer Drug Screen. Data for the bub3 strain (AID 167); settings: S. cerevisiae bub3 mutant strain, stronger effect = higher value
How it was run: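 Mutant yeast screening strain plus compound; vehicle-treated cultures serve as the 0% inhibition reference.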

[7] = NCI Yeast Anticancer Drug Screen. Data for the wt2 strain (AID 169); settings: S. cerevisiae wt2 strain growth inhibition, stronger effect = higher value
How it was run: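 Against vehicle-treated controls, the growth of yeast exposed to each compound was compared, and the inhibition was recorded.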

[8] = NCI Yeast Anticancer Drug Screen. Data for the mlh1 strain (AID 171);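 note: 0% = growth of vehicle-treated control cultures of the same strain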; settings: S. cerevisiae mlh1 strain growth inhibition, stronger effect = higher value
How it was run: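 Measured: yeast growth. Reference: vehicle-treated controls. Organism: strain with a defined alteration affecting DNA damage repair or cell cycle control, treated with compound.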

[9] = NCI Yeast Anticancer Drug Screen. Data for the sgs1 strain (AID 173);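 note: 0% = growth of vehicle-only control cultures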; settings: S. cerevisiae sgs1 mutant, stronger effect = higher value
How it was run: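 Each compound was added to cultures of the altered yeast strain. Growth was recorded, and inhibition was derived by comparison with vehicle controls.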

[10] = NCI Yeast Anticancer Drug Screen. Data for the mlh1 rad18 strain (AID 175); settings: S. cerevisiae mlh1 rad18 strain growth inhibition, stronger effect = higher value
How it was run: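 Genetically defined yeast (DNA repair-deficient) exposed to compounds; growth inhibition determined relative to vehicle.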

[11] = NCI Yeast Anticancer Drug Screen. Data for the rad18 strain (AID 177); settings: S. cerevisiae rad18 mutant growth inhibition, stronger effect = higher value
How it was run: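 Vehicle-treated cultures served as the baseline for scoring compound-induced growth inhibition in DNA-repair-mutant yeast.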

[12] = NCI Yeast Anticancer Drug Screen. Data for the rad52 strain (AID 147);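 note: 0% = growth of vehicle-treated control cultures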; settings: S. cerevisiae rad52 mutant growth inhibition, stronger effect = higher value
How it was run: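 The repair-mutant yeast strain was incubated with compounds, then growth was read and inhibition derived relative to vehicle.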

[13] = NCI Yeast Anticancer Drug Screen. Data for the wt1 strain (AID 149);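 note: 0% = growth of vehicle-treated wt1 cultures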; settings: S. cerevisiae wt1 strain (SPY 50644) growth inhibition, stronger effect = higher value
How it was run: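 Each compound is tested on wt1 yeast and the loss of growth versus vehicle gives the inhibition value.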

[14] = NCI Yeast Anticancer Drug Screen. Data for the mgt1 strain (AID 153); settings: S. cerevisiae mgt1 mutant growth inhibition, stronger effect = higher value
How it was run: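 Vehicle-normalized growth inhibition is determined in mgt1 yeast, a strain selected for a defined alteration in DNA repair or cell cycle control.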

[15] = NCI Yeast Anticancer Drug Screen. Data for the rad50 strain (AID 155);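 note: 0% = growth of vehicle-only cultures of the same strain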; settings: S. cerevisiae rad50 strain growth inhibition, stronger effect = higher value
How it was run: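 Vehicle-treated cultures provide the reference for the growth inhibition reported for compound-exposed, repair-deficient yeast.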

[16] = NCI Yeast Anticancer Drug Screen. Data for the rad50EPP+ strain (AID 151);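 note: 0% = growth of vehicle-treated control cultures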; settings: S. cerevisiae rad50 mutant strain, stronger effect = higher value
How it was run: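 Vehicle-normalised growth inhibition; rad50EPP+ yeast strain, altered in DNA damage repair, compound-treated.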

[17] = at 5.0 µM (retest, dose inferred, filed as 0.5)
[18] = at 50.0 µM (retest, dose inferred, filed as 5.0)

Measured: growth inhibition

N#CNC(N)=Nc1cc2ccccc2c2ccccc12
inactive: [2]; at 1.2 µM 36% | [2]; at 3.7 µM 53% | [3]; [17] 57% | [4]; at 1.2 µM 38% | [4]; at 3.7 µM 46% | [4]; at 11.0 µM 68% | [5]; [17] 55% | [6]; at 1.2 µM 34% | [6]; at 3.7 µM 32% | [6]; [17] 40% | [6]; at 11.0 µM 67% | [7]; at 1.2 µM 17% | [7]; at 3.7 µM 12% | [7]; at 11.0 µM 62% | [8]; at 1.2 µM 31% | [8]; at 3.7 µM 50% | [9]; at 1.2 µM 20% | [9]; at 3.7 µM 58% | [10]; [17] 54% | [11]; at 1.2 µM 21% | [11]; at 3.7 µM 34%
active: [1]; at 100.0 µM 82% | [2]; at 11.0 µM 85% | [2]; at 33.0 µM 95% | [2]; at 100.0 µM 93% | [3]; [18] 96% | [3]; at 50.0 µM 78.8% | [4]; at 33.0 µM 83% | [4]; at 100.0 µM 84% | [5]; [18] 90% | [5]; at 50.0 µM 91.3% | [6]; at 33.0 µM 87% | [6]; [18] 96% | [6]; at 50.0 µM 92.2% | [6]; at 100.0 µM 93% | [7]; at 33.0 µM 89% | [7]; at 100.0 µM 89% | [8]; at 11.0 µM 78% | [8]; at 33.0 µM 92% | [8]; at 100.0 µM 91% | [9]; at 11.0 µM 87% | [9]; at 33.0 µM 96% | [9]; at 100.0 µM 96% | [10]; [18] 97% | [10]; at 50.0 µM 85.7% | [11]; at 11.0 µM 78% | [11]; at 33.0 µM 94% | [11]; at 100.0 µM 92%

COc1ccc2[nH]cc([C@@H]3C4CCC(C4)[C@H]3NCc3cccc(CN[C@H]4C5CCC(C5)[C@@H]4c4c[nH]c5ccc(OC)cc45)c3)c2c1
98.3% (active) and 55.8% (inactive): [15]; at 50.0 µM
99.4% (active) and 61% (inactive): [3]; at 50.0 µM
98.8% (active) and 35.2% (inactive): [6]; at 50.0 µM
99.2% (active) and 10.9% (inactive): [1]; at 50.0 µM
inactive: [12]; at 1.2 µM -28% | [12]; at 3.7 µM -23% | [12]; at 11.0 µM -20% | [12]; at 33.0 µM 22% | [13]; at 1.2 µM -33% | [13]; at 3.7 µM -43% | [13]; at 11.0 µM -41% | [13]; at 33.0 µM -8% | [14]; at 1.2 µM -36% | [14]; at 3.7 µM -47% | [14]; at 11.0 µM -38% | [14]; at 33.0 µM 42% | [15]; at 1.2 µM -36% | [15]; at 3.7 µM -16% | [15]; [17] -15% | [15]; at 11.0 µM -27% | [15]; at 33.0 µM 51% | [1]; at 1.2 µM -61% | [1]; at 3.7 µM -59% | [1]; [17] -2% | [1]; at 11.0 µM -54% | [1]; at 33.0 µM 26% | [2]; at 1.2 µM -30% | [2]; at 3.7 µM -23% | [2]; at 11.0 µM 0% | [3]; [17] -7% | [5]; [17] 27% | [6]; at 1.2 µM -25% | [6]; at 3.7 µM -32% | [6]; [17] 7% | [6]; at 11.0 µM -18% | [6]; at 33.0 µM 56% | [7]; at 1.2 µM -41% | [7]; at 3.7 µM -42% | [7]; at 11.0 µM -46% | [7]; at 33.0 µM 20% | [8]; at 1.2 µM -68% | [8]; at 3.7 µM -64% | [8]; at 11.0 µM -60% | [8]; at 33.0 µM 61% | [9]; at 1.2 µM -38% | [9]; at 3.7 µM -37% | [9]; at 11.0 µM -45% | [9]; at 33.0 µM -5% | [10]; [17] 2% | [10]; at 50.0 µM 38.5% | [11]; at 1.2 µM -19% | [11]; at 3.7 µM -10% | [11]; at 11.0 µM -31% | [11]; at 33.0 µM 58%
active: [12]; at 100.0 µM 98% | [13]; at 100.0 µM 93% | [14]; at 100.0 µM 98% | [15]; [18] 99% | [15]; at 100.0 µM 97% | [1]; [18] 99% | [1]; at 100.0 µM 97% | [2]; at 33.0 µM 89% | [2]; at 100.0 µM 98% | [3]; [18] 88% | [5]; [18] 99% | [5]; at 50.0 µM 99.2% and 77.3% | [6]; [18] 98% | [6]; at 100.0 µM 98% | [7]; at 100.0 µM 99% | [8]; at 100.0 µM 97% | [9]; at 100.0 µM 97% | [10]; [18] 99% | [11]; at 100.0 µM 98%

CC(C)OC(=O)Nc1ccc2nc(-c3cscn3)[nH]c2c1
active: [12]; at 100.0 µM 87% | [15]; at 100.0 µM 90% | [1]; at 100.0 µM 81% | [2]; at 100.0 µM 99% | [3]; at 50.0 µM 76% | [6]; [18] 81% | [6]; at 100.0 µM 97% | [7]; at 100.0 µM 97% | [8]; at 100.0 µM 96% | [9]; at 100.0 µM 97% | [10]; [18] 87% | [10]; at 50.0 µM 93.1% | [11]; at 100.0 µM 97%
inactive: [12]; at 1.2 µM -3% | [12]; at 3.7 µM -5% | [12]; at 11.0 µM -3% | [12]; at 33.0 µM 1% | [13]; at 1.2 µM -1% | [13]; at 3.7 µM 3% | [13]; at 11.0 µM -1% | [13]; at 33.0 µM -2% | [13]; at 100.0 µM 50% | [16]; at 1.2 µM 9% | [16]; at 3.7 µM 16% | [16]; at 11.0 µM 23% | [16]; at 33.0 µM 31% | [16]; at 100.0 µM 44% | [15]; at 1.2 µM -1% | [15]; at 3.7 µM -1% | [15]; [17] -4% | [15]; at 11.0 µM -3% | [15]; at 33.0 µM 10% | [15]; [18] 51% | [15]; at 50.0 µM 17.8% | [1]; at 1.2 µM 2% | [1]; at 3.7 µM 5% | [1]; [17] -4% | [1]; at 11.0 µM 8% | [1]; at 33.0 µM 16% | [1]; [18] 23% | [1]; at 50.0 µM -3.75% | [2]; at 1.2 µM -4% | [2]; at 3.7 µM -6% | [2]; at 11.0 µM -4% | [2]; at 33.0 µM 16% | [3]; [17] 1% | [3]; [18] 39% | [4]; at 1.2 µM -8% | [4]; at 3.7 µM -20% | [4]; at 11.0 µM -18% | [4]; at 33.0 µM -13% | [4]; at 100.0 µM 56% | [5]; [17] 8% | [5]; [18] 19% | [5]; at 50.0 µM 12.8% | [6]; at 1.2 µM -3% | [6]; at 3.7 µM -2% | [6]; [17] -1% | [6]; at 11.0 µM 4% | [6]; at 33.0 µM 25% | [6]; at 50.0 µM 7.85% | [7]; at 1.2 µM -1% | [7]; at 3.7 µM -2% | [7]; at 11.0 µM -4% | [7]; at 33.0 µM 2% | [8]; at 1.2 µM 1% | [8]; at 3.7 µM 1% | [8]; at 11.0 µM 3% | [8]; at 33.0 µM 16% | [9]; at 1.2 µM 2% | [9]; at 3.7 µM 3% | [9]; at 11.0 µM 8% | [9]; at 33.0 µM 18% | [10]; [17] 11% | [11]; at 1.2 µM -2% | [11]; at 3.7 µM -4% | [11]; at 11.0 µM -3% | [11]; at 33.0 µM 4%
